For some assays here: Measured potencies and affinities stand elsewhere.
Tests used:
Design in all cases: scale not given: direction of the effect not stated beside the values
[1] = biological target: Protein translocase subunit SecA (Escherichia coli (strain K12)) (UniProt P10408); experiment: Assay to Identify E. coli SecA ATPase Inhibitors; type: functional; conditions: 30 µM
[2] = biological target: T1, Ubiquitin-activating enzyme e1, putative (Leishmania donovani (strain BPK282A1)) (UniProt E9BSI1); experiment: Leishmania donovani Ubiquitin Activating Enzyme (LdE1); type: functional; conditions: 30 µM
T1 sequence (whole entry): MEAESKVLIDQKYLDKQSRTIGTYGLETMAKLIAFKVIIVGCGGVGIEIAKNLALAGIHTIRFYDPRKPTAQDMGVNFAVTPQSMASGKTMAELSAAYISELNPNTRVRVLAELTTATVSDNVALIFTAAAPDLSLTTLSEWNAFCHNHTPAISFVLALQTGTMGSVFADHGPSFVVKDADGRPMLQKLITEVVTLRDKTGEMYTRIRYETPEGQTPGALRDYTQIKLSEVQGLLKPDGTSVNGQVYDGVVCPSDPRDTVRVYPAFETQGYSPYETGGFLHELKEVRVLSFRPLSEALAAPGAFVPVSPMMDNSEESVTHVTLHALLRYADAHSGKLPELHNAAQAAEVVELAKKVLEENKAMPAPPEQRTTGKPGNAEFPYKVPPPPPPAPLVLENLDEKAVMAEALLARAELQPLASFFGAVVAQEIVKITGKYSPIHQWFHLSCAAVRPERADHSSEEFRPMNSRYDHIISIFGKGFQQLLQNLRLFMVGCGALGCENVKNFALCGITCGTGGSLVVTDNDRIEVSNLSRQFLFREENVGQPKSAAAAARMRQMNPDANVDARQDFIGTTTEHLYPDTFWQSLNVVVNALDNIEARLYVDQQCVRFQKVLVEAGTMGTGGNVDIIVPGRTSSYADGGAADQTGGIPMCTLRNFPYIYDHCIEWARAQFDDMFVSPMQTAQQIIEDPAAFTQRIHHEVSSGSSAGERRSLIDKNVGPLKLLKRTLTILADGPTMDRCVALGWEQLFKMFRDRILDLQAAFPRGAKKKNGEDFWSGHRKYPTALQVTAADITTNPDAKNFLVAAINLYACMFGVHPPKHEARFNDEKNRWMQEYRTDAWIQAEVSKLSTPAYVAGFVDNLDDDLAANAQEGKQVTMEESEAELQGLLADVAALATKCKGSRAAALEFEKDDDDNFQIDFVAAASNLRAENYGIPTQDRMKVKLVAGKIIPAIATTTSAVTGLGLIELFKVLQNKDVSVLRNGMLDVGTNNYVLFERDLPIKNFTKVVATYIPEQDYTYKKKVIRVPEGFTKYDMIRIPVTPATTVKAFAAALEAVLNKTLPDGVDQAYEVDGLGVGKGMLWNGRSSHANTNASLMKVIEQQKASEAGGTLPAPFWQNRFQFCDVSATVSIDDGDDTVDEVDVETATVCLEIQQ

[3] = biological target: Sialic acid-binding Ig-like lectin 9 (Homo sapiens) (UniProt Q9Y336); experiment: Hs-Siglec9 ALPHAscreen SOP 20170721; conditions: 10 µM
Sequence of Sialic acid-binding Ig-like lectin 9 (Homo sapiens) (Q9Y336 whole entry): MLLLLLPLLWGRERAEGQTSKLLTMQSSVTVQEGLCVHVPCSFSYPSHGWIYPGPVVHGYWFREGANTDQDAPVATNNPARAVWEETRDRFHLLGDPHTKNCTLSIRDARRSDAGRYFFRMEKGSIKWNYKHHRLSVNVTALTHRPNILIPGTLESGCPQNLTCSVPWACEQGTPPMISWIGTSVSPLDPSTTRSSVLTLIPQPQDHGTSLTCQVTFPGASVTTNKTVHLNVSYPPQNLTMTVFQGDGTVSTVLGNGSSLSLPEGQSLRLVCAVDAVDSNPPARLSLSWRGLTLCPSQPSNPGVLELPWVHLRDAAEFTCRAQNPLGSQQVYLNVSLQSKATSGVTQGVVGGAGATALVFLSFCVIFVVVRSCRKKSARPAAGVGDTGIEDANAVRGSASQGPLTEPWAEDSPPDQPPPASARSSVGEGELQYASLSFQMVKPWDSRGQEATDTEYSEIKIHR

Trypanosoma cruzi = experiment: Trypanosoma cruzi phosphomannomutase and mannose-1-phosphate guanylyltransferase assay; type: functional; conditions: 10 µM
[4] = biological target: T2, Arginase-2, mitochondrial (Homo sapiens) (UniProt P78540); experiment: in vitro enzyme assay to detect the production of urea directly proportional to the activity of Arginase II; type: functional; conditions: 33.3 µM; note: in the data most compounds retested in dose-response had high values
T2 sequence (whole entry): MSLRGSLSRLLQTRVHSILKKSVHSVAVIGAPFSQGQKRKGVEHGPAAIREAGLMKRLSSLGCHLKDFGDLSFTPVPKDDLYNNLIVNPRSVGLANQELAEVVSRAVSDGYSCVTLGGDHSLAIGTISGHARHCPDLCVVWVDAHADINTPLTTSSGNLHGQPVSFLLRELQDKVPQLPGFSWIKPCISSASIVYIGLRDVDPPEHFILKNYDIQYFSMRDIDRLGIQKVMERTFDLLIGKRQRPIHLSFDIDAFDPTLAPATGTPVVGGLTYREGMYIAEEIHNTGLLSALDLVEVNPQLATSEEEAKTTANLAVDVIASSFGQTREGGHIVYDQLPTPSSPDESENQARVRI

[5] = biological target: T3, Proteasome subunit beta (Trypanosoma cruzi) (UniProt O96673); experiment: Trypanosoma cruzi proteasome chymotrypsin-like activity (TcProtChymo) assay.; note: in the data most compounds retested in dose-response had high values; type: functional; conditions: 9.37 µM
T3 sequence (whole entry): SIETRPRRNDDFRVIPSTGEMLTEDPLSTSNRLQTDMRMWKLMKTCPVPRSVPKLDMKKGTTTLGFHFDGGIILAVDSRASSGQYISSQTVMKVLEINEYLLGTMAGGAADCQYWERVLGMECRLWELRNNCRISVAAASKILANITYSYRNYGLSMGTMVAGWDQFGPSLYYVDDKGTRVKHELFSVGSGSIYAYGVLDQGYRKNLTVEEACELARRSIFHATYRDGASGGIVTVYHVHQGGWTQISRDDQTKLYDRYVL

Homo sapiens = species on record: Homo sapiens; experiment: To identify inhibition of the IFN signalling (Jak-Stat) pathway via expression of an eGFP reporter gene under the control of an IFN-stimulated response element (ISRE) containing MxA promoter.; type: functional; conditions: 30 µM
[6] = biological target: T4, Tyrosyl-tRNA synthetase, putative (Trypanosoma cruzi (strain CL Brener)) (UniProt Q4DSP6); experiment: Trypanosoma cruzi tyrosyl tRNA synthetase (TcYRS) _High Tyrosine SOP; type: functional; conditions: 30 µM; note: in the data most compounds retested in dose-response had high values
T4 sequence (whole entry): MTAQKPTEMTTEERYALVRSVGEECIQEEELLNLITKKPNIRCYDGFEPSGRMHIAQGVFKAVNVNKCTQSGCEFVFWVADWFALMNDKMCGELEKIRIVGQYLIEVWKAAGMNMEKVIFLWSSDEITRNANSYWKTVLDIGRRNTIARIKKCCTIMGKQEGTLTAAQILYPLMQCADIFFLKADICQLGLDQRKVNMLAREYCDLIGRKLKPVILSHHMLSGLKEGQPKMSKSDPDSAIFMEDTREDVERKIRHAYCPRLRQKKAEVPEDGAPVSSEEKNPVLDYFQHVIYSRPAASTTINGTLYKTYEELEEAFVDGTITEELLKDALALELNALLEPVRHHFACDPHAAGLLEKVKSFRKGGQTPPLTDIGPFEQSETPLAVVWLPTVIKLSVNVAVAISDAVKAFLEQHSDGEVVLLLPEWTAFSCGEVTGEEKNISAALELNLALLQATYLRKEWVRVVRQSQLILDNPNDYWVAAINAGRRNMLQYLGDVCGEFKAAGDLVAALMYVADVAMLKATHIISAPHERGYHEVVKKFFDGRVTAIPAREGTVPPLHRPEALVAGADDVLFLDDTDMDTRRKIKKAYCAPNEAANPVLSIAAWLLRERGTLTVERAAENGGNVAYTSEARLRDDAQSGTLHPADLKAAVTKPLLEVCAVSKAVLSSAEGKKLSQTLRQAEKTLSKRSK

[7] = biological target: T4, Tyrosyl-tRNA synthetase, putative (Trypanosoma cruzi (strain CL Brener)); experiment: Trypanosoma cruzi tyrosyl tRNA synthetase (TcYRS) SOP; type: functional; conditions: 30 µM
[8] = biological target: Chromo domain-containing protein 1 (Saccharomyces cerevisiae (strain ATCC 204508 / S288c) (Baker's yeast)) (UniProt P32657); experiment: ScCHD-1 Enzyme Inhibition Assay; type: functional; conditions: 30 µM; note: in the data most compounds retested in dose-response had high values
Sequence of Chromo domain-containing protein 1 (Saccharomyces cerevisiae (strain ATCC 204508 / S288c) (Baker's yeast)) (P32657 whole entry, the tested form may be a part): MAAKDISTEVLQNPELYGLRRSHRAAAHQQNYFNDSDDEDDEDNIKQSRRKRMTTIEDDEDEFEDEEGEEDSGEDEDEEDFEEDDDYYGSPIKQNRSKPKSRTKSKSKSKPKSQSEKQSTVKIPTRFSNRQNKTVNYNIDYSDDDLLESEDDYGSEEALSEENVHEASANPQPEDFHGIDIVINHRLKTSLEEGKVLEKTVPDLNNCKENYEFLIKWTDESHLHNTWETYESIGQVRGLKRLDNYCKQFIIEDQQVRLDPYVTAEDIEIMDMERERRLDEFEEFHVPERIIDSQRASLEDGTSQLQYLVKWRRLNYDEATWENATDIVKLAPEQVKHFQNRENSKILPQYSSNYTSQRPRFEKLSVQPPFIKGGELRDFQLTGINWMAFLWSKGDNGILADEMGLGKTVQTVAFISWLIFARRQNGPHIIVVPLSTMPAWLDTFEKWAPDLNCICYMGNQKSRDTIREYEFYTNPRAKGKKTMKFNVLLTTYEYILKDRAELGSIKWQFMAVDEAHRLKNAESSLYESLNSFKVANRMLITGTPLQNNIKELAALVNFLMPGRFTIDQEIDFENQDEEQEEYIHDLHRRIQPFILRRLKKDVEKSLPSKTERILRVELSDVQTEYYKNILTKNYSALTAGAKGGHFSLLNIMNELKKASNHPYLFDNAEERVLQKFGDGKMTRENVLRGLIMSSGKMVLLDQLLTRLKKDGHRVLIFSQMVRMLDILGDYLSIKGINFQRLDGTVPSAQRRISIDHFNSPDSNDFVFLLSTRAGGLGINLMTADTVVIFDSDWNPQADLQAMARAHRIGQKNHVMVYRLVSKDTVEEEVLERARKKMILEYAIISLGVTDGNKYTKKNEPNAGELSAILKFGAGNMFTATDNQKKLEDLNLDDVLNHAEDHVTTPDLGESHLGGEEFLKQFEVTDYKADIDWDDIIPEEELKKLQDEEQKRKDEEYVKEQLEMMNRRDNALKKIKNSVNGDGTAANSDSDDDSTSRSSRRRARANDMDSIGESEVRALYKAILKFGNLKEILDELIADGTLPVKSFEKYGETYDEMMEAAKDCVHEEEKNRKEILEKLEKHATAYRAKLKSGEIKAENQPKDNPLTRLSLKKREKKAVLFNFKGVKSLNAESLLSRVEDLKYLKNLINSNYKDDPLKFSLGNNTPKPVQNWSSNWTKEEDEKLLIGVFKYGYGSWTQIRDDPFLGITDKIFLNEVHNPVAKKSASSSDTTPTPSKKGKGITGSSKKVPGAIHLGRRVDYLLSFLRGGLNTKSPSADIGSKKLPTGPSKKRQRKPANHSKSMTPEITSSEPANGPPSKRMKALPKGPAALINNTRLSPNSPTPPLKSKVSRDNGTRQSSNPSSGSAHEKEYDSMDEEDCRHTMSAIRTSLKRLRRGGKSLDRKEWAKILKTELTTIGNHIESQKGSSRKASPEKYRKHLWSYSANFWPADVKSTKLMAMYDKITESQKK

Sequence of Protein translocase subunit SecA (Escherichia coli (strain K12)) (P10408 whole entry): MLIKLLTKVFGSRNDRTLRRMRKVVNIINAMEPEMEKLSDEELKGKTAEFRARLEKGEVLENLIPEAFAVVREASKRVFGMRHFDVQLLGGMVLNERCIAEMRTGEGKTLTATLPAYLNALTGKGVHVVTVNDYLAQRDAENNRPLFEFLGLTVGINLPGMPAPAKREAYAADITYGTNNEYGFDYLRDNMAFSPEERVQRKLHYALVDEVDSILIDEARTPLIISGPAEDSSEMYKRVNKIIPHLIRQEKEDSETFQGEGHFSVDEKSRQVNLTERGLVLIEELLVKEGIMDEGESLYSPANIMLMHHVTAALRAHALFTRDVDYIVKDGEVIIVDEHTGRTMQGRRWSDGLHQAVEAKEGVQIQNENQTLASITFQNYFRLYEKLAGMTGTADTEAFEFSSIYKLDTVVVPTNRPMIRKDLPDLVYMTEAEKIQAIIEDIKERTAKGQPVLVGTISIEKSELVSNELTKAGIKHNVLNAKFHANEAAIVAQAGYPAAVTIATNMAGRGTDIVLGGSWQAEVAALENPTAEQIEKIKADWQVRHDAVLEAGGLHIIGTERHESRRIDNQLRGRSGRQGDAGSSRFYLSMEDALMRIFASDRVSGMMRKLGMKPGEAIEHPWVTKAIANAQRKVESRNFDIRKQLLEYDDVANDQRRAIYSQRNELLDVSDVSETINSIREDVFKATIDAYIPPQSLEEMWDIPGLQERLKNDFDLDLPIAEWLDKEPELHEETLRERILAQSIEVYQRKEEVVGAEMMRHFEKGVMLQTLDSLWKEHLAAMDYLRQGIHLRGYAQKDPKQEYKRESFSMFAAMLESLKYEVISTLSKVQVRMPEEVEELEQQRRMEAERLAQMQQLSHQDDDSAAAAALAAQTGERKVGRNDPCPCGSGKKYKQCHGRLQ

Row | SMILES | Percent Effect [1] | Percent Effect [2] | Percent Effect [3] | Percent Effect (Trypanosoma cruzi) | Percent Effect [4] | Percent Effect [5] | Percent Effect (Homo sapiens) | Percent Effect [6] | Percent Effect [7] | Percent Effect [8]
1 | O=C1C(NCc2nnc3n2CCCC3)CCCN1c1cccc(F)c1 (stereo not given) | 0.699% | 10.3% | -12.3% | -1.6% | 6.56% | 16.8% | 19.1% | 10.1% | 13.2% | -2.66%
2 | Cn1ccc(CN2CCCC2c2ccc3c(c2)OCCCO3)cc1=O (stereo not given) | -1.37% | 7.69% | -4.76% | 1.78% | 6.56% | 18.2% | 22% | 9.09% | 20.5% | -1.67%
3 | Cc1ccc2cc(C(=O)NCCn3nc4ccccn4c3=O)[nH]c2c1 | -1.72% | 10.3% | -11.1% | -8.36% | 1.23% | 16.3% | 19.6% | -1.44% | 1.21% | -7.76%
4 | O=C1NC2(CCN(Cc3nccs3)CC2)CC1c1ccncc1 (stereo not given) | -7.46% | 9.09% | 9.45% | 6.13% | -6.07% | 6.8% | -18.5% | 3.68% | 10.3% | 0.471%
5 | CN1CCN(C[C@@H]2CN(C(=O)c3ccccc3C#N)C[C@@H]2CO)CC1 | -3.4% | 10.8% | 10.3% | 7.86% | 0.35% | 3.42% | 7.14% | 4.79% | 9.76% | 0.408%
6 | COc1cccc(CN2CCC3(CCN(C(=O)[C@H]4CCCO4)CC3)C2)c1 | -2.54% | 22.1% | -5.6% | 0.188% | 0% | 12.6% | -14.8% | 10.6% | -2.5% | -10.4%
7 | CC(=O)N1CCc2c(nc(-c3ccccn3)nc2N(C)CC(O)CO)C1 (stereo not given) | -7.71% | 8.11% | 3.94% | 2.62% | 5.25% | 3.94% | -12.5% | 14.4% | 21.9% | -1.31%
8 | Cc1nc(COc2ccc(CNCC3CN(C)CCO3)cc2)cs1 (stereo not given) | -3.51% | 2.6% | 0.562% | -3.73% | 3.07% | 3.16% | 18.8% | -0.98% | -2.35% | -1.69%
9 | COc1c(CNC2CCc3cc(F)ccc32)c(C)nn1C (stereo not given) | -0.933% | 7.79% | 8.9% | -0.187% | 5.94% | -1.23% | -9.97% | 3.92% | 9.41% | -0.439%
10 | CN1CCN(c2cc(CNC(=O)c3ccc(=O)[nH]n3)ccn2)CC1 | -0.863% | 12.8% | -10.3% | -2.16% | 9.43% | 9.81% | 23.3% | 6.22% | 18.1% | -2.33%
11 | Cc1cnc(C(=O)N2C[C@@H]3CN(CC4CCCC4)CCO[C@@H]3C2)cn1 | -3.12% | 11.7% | 4.74% | 0.682% | -3.24% | 9.97% | 11% | 5.79% | 10.3% | -2.15%

From ChEMBL document CHEMBL3988442, “University of Dundee, Small-Polar-MMV Screening Library” (2021)
